Assay results: the supplement of paper PMC11732987, “Enantioselective OTUD7B fragment discovery through chemoproteomics screening and high-throughput optimisation” (Communications Chemistry, 2025)

Legend:
Test in all cases: log2 ratio of Biotin-Ahx-Ub-VS probe labelling (fragment/DMSO); higher = less target engagement (more negative = stronger competition), active = hit call of the paper (q ≤ 0.05, log2 ratio ≤ -1)
Conditions in all cases: compound concentration: 200 uM; treatment time: 3 h
[1] = target: T1, ALG13 (UniProt Q9NP73)
T1 sequence (whole entry): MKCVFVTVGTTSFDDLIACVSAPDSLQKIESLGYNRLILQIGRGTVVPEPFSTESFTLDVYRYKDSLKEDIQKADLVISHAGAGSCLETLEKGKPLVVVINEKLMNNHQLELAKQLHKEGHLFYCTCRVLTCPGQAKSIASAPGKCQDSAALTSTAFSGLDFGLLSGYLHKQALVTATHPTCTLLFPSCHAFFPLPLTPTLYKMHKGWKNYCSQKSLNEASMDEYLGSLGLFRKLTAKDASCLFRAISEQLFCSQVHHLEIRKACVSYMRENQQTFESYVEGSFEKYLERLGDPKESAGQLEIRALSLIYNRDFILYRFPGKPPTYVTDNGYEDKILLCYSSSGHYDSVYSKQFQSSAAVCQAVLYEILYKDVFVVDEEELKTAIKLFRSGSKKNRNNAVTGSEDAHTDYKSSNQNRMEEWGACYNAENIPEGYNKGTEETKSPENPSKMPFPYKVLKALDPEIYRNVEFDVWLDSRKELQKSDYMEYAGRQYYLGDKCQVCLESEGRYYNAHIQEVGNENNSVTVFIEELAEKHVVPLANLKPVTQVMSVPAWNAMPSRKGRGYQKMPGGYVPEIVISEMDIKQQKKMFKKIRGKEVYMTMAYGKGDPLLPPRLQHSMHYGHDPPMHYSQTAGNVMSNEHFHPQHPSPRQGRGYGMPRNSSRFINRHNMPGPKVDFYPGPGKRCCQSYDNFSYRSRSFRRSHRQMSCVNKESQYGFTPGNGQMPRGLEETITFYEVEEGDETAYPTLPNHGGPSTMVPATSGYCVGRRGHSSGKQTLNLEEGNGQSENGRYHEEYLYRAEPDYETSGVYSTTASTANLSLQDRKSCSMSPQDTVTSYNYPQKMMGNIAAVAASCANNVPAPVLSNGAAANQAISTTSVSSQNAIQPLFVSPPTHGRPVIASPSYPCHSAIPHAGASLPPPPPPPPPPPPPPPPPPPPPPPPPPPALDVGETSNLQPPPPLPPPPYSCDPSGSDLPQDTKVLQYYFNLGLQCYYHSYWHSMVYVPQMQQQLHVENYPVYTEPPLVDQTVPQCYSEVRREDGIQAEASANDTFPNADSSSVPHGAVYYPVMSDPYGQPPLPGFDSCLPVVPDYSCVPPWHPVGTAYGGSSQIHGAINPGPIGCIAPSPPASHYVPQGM
In short: (§1)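 Each value is an average log2 ratio of fragment to vehicle, tested by unpaired t-test. The underlying Spectronaut label-free quantities were global-median-normalised, and only proteins with ≥2 unique peptides were included. Triplicate HEK293T lysate samples (495 µg) were exposed to fragment at 200 µM or vehicle for 3 h, then to Biotin-Ahx-Ub-VS at 0.5 µM final for 1 h, before NeutrAvidin enrichment of labelled DUBs, LysC and trypsin digestion, and diaPASEF LC-MS/MS.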

[2] = target: ATXN3 (UniProt P54252)
In short: as §1

[3] = target: T2, BAP1 (UniProt Q92560)
T2 sequence (whole entry): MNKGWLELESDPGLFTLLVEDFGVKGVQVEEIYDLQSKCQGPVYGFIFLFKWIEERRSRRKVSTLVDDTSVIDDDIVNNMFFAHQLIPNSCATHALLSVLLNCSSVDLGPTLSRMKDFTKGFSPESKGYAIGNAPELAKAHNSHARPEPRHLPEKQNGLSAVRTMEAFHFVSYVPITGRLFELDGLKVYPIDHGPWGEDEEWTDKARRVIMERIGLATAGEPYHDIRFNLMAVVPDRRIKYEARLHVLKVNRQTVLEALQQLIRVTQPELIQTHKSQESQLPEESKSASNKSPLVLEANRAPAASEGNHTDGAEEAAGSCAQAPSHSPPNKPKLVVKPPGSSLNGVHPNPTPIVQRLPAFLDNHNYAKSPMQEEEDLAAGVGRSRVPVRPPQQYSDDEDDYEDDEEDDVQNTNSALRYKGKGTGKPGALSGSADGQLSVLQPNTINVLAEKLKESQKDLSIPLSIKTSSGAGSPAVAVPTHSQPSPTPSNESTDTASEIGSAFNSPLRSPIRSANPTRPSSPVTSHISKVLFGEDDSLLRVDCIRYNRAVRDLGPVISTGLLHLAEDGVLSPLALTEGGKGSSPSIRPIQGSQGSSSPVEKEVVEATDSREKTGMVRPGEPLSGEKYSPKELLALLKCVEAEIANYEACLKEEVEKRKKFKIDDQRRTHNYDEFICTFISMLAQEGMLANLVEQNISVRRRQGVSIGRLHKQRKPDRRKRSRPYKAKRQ
In short: as §1

[4] = target: EIF3F (UniProt O00303)
In short: as §1

[5] = target: EIF3H (UniProt O15372)
In short: as §1

[6] = target: T3, FAM105A (UniProt Q9NUU6)
T3 sequence (whole entry): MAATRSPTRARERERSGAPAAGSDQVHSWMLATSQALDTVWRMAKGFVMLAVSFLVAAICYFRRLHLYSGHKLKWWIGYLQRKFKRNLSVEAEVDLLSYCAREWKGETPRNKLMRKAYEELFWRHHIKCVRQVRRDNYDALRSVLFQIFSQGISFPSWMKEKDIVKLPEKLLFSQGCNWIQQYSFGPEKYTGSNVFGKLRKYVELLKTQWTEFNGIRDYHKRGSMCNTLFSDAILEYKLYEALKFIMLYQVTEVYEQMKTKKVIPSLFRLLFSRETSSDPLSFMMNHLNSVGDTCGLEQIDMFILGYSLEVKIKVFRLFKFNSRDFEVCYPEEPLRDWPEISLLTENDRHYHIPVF
In short: as §1

[7] = target: OTUB1 (UniProt Q96FW1)
In short: as §1

[8] = target: T4, OTUD4 (UniProt Q01804)
T4 sequence (whole entry): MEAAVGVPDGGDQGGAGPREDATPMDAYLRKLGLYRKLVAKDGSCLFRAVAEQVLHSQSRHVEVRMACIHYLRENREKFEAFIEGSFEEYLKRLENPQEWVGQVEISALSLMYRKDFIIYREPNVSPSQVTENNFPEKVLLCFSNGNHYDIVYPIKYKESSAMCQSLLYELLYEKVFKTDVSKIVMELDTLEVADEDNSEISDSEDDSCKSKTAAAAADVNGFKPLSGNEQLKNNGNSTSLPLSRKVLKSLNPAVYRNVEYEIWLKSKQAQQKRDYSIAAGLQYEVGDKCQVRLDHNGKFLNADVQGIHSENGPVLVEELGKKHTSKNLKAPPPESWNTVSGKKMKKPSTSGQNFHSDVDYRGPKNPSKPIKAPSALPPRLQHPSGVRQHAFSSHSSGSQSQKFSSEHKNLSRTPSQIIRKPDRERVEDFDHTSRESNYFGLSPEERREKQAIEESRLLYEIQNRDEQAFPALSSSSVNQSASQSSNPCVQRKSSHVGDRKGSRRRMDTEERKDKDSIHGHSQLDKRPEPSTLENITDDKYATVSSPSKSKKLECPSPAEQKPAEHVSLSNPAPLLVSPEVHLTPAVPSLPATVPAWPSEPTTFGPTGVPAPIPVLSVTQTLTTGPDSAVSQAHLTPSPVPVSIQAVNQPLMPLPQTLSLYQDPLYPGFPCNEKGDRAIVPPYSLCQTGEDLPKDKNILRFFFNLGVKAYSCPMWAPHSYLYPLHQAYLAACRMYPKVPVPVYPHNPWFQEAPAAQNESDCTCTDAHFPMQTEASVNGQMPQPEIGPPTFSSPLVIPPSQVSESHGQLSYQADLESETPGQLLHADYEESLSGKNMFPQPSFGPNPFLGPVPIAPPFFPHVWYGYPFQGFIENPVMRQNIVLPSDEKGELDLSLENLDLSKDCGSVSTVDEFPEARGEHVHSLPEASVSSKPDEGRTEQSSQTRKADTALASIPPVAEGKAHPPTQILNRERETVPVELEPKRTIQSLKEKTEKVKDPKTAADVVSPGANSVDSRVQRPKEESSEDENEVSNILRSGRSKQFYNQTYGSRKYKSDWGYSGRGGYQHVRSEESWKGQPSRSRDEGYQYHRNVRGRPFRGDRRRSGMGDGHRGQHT
In short: as §1

[9] = target: T5, OTUD5 (UniProt Q96G74)
T5 sequence (whole entry): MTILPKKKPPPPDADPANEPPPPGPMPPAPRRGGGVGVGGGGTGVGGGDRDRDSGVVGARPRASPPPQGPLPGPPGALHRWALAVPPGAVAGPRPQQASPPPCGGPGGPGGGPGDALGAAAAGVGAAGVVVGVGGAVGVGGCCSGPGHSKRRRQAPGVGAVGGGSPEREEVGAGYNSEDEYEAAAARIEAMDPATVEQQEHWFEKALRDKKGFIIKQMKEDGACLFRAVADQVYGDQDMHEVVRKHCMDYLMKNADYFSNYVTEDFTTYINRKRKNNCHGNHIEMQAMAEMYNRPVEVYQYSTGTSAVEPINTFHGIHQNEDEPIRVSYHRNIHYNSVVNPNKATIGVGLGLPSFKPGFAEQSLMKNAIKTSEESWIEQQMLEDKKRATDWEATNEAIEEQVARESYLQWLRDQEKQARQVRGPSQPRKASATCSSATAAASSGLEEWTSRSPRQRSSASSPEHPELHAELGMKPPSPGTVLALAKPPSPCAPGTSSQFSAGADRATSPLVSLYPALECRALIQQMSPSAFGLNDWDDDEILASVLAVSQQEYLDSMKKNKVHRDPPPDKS
In short: as §1

Measured: log2 ratio of Biotin-Ahx-Ub-VS probe labelling

Sequence of EIF3F (O00303 whole entry): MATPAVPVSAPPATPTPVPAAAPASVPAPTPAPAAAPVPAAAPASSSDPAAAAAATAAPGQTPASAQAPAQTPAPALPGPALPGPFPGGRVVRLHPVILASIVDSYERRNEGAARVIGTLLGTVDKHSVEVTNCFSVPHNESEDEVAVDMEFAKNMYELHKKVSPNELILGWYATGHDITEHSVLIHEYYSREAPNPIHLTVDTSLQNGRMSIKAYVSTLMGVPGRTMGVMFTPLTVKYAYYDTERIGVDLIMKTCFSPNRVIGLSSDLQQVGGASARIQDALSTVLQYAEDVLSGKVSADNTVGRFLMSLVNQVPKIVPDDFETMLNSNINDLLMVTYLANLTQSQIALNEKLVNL
Sequence of EIF3H (O15372 whole entry): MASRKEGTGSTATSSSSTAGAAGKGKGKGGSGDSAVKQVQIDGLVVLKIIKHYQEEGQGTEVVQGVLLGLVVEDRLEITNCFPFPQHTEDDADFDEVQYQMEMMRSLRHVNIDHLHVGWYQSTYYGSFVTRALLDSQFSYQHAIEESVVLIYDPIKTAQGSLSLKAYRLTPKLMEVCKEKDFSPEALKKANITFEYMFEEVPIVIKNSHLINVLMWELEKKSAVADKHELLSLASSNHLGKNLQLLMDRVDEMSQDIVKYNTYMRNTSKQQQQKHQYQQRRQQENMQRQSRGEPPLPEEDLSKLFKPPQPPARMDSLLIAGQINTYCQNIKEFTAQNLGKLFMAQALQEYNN
Sequence of ATXN3 (P54252 whole entry): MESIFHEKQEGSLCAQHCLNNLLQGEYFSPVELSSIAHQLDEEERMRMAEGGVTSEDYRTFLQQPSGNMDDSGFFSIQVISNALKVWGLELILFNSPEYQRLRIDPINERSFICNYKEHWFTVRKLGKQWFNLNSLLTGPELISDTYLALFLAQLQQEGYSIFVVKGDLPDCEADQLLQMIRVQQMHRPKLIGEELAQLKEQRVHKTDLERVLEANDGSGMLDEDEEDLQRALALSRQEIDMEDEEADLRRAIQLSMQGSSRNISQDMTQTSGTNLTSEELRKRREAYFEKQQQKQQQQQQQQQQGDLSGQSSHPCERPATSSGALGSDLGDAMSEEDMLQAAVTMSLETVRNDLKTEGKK
Sequence of OTUB1 (Q96FW1 whole entry): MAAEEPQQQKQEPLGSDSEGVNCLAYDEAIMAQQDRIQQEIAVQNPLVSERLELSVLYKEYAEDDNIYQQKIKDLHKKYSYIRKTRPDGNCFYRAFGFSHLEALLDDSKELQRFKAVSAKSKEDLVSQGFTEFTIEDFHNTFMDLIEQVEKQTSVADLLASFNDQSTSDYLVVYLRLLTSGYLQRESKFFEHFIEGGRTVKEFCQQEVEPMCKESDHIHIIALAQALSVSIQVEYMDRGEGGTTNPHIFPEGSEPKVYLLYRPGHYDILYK

O=C(CCl)Nc1ccc(N2CCCC2=O)cc1
inactive: [1] 0.0794 | [2] 0.0787 | [4] -0.125 | [5] 0.315 | [6] 0.0919 | [7] -0.351 | [8] 0.0281 | [9] -0.504
active: [3] -3.73
